“And” between values parts separate entries of the source, which are not always exact repeats. Identical values can stand only once. Hit rate of the full screen: of about 370,000 compounds, about 4,800 (1.3%) were called active.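 How the source made its calls: active means inhibition above about 21% made by adding two undisclosed values (limit read from the data); inactive means the rest.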 The full list was thinned out, with actives kept by preference. The source holds several records for some structures; these can differ, active in one and inactive in another.
target: Protein arginine N-methyltransferase 1 (Homo sapiens) (UniProt Q99873); assay: PRMT1 methyltransferase inhibitors, primary screen, biochemical, fluorescence polarization (AID 652257); settings: recombinant PRMT1, activity-based probe fluorescence polarization; at 2.79 µM; stronger effect = higher value
Sequence (Q99873 whole entry, looked up): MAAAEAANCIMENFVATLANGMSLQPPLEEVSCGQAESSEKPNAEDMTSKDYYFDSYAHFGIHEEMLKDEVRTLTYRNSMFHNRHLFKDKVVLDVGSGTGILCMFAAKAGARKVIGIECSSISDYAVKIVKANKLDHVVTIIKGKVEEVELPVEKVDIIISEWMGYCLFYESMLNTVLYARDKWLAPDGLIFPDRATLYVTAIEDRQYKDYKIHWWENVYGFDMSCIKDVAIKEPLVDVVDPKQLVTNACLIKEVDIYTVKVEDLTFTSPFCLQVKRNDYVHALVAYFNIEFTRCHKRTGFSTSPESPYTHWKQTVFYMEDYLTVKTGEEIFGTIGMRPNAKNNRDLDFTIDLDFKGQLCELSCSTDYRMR

Row | Compound | inhibition
1 | Cc1ccccc1NC(=O)CSC1=NCCN1 | 9.55% (inactive)
2 | CCCn1nnnc1NCc1ccc(CC)cc1 | 1.58% (inactive)
3 | Cc1cccc(-n2c(N)c(C(=O)N3CCN(C)CC3)sc2=S)c1 | 78.2% (active)
4 | c1ccc(Cc2c(-c3ccco3)nc3c4ccccc4ccn23)cc1 | 26.2% (active)
5 | C=C(C)C#CC(Cc1ccccc1)NCC1CC1 (centres undefined) | 7.99% (inactive)
6 | CCCNC(=O)Nc1ccc2c(c1)C(=O)N(C)[C@H]1CC[C@H](CC(=O)NCC3CCCCC3)O[C@@H]1CO2 | 1.64% (inactive)
7 | CN(C)C(=S)N=c1ssc(=S)n1Cc1ccco1 | 27% (active)
8 | Cc1c(NS(=O)(=O)c2cc(C(=O)NCCc3ccc(F)cc3)cc(Cl)c2Cl)c(=O)n(-c2ccccc2)n1C | -3.45% (inactive)
9 | CCOC(=O)c1ccc(N2C(=O)CC(N(C)Cc3ccccc3)C2=O)cc1 (centres undefined) | 1.83% (inactive)
10 | COC(=O)C1CN(Cc2cn(Cc3ccc(F)cc3)nn2)CCS(=O)(=O)N1Cc1ccc(Cl)cc1 (centres undefined) | -0.68% (inactive)
11 | COCCCNC(=O)CC1C[C@H](C(=O)N2CCCCC2)[C@@]2(CCc3ccccc3)c3[nH]c4ccccc4c3CCN2C1=O (some centres undefined) | -2.68% (inactive)
12 | CCC(C)(C)NC(=O)C(c1cccc(OC)c1OC)N(CC(C)C)C(=O)CCC(=O)Nc1cc(C)on1 (centres undefined) | -2.2% (inactive)
13 | COc1c(C(=O)N2CCCC2)ccc2ccccc12 | 1.75% (inactive)
14 | Cc1cc(=O)[nH]c2nnnn12 | -0.07% (inactive)
15 | C=CCN1C(=O)[C@H](CC(=O)N2CCN(C(=O)OCC)CC2)[C@@]2(C(=O)OCC)CCCC=C12 | 0.65% (inactive)
16 | COc1ccc(OCC(=O)OCCN(C)C)cc1 | -3.78% (inactive)
17 | CC(=O)N1CCCc2cc(S(=O)(=O)N3CCCC(C(=O)N4CCN(c5cccc(Cl)c5)CC4)C3)ccc21 (centres undefined) | -1.42% (inactive)
18 | O=C(CCNC(=O)c1ccccc1)NN=Cc1ccc(Br)o1 | 24.6% (active)
19 | O=C(COc1ccccc1O)NC1CCCC1 | 3.06% (inactive)
20 | COc1ccc(C(=O)COC(=O)COc2ccc(C)c(C)c2)cc1 | 29.1% (active)
21 | O=C1CC(c2ccc3c(c2)OCO3)N=C2N(CC3CC3)C/C(=C/c3ccccc3)N12 (centres undefined) | -0.31% (inactive)
22 | NNC(=O)c1oc2nc(-c3ccccc3)cc(-c3ccco3)c2c1N | -3.39% (inactive)
23 | Cc1ccc(NC(=O)c2cc(C)nn2-c2ccccc2)c(C)c1 | -2.87% (inactive)

Row | Compound | inhibition
24 | Cc1cc(=O)cc(C)[nH]1 | -3.92% (inactive)
25 | CCOC(=O)c1ccn(S(=O)(=O)c2ccc(C)cc2)c1-c1ccccc1 | -3.46% (inactive)
26 | C[C@@H]1COc2cccc(N3CCCC3)c2S(=O)(=O)N1C | 10.8% (inactive)
27 | CN(C)[C@@H]1C(=O)C(C(N)=O)=C(O)[C@@]2(O)C(=O)C3=C(O)c4c(O)ccc(Cl)c4[C@@H](O)[C@H]3C[C@@H]12 | 32% (active)
28 | CC(C)c1ccc(C2C(C#N)=C(N)Oc3c2oc(CO)cc3=O)cc1 (centres undefined) | 2.64% (inactive)
29 | O=C(NCc1ccco1)C1CCCN(S(=O)(=O)c2ccc(Cl)s2)C1 (centres undefined) | -5.05% (inactive)
30 | O=C(Nc1ccc(S(=O)(=O)N2CCOCC2)cc1)c1ccc2ncsc2c1 | 22.4% (active)
31 | COc1ccc(Cl)cc1C(=O)NNC(=S)NC(=O)/C=C/c1ccco1 | -3.9% (inactive)
32 | CCc1cccc2c3c([nH]c12)C(CC)(CC(=O)O)OCC3 (centres undefined) | 1.16% (inactive)
33 | COc1ccc(CN(CCN2CCOCC2)C(=O)c2ccc(C)cc2)cc1OC | 2.63% (inactive)
34 | COC(=O)[C@]12C[C@H](CC(=O)NCc3cccc4ccccc34)C(=O)N(CCc3ccc(OC)c(OC)c3)C1=C[C@H](C1CCCC1)O[C@@H]2C | -7.72% (inactive)
35 | Clc1cccc(-c2nc3nc4ccccc4nc3n2Cc2ccco2)c1 | 34.2% (active)
36 | CNc1nc(=O)n(C2CCCO2)cc1C (centres undefined) | 4.11% (inactive)
37 | Cc1ccc(C(=O)N(Cc2ccccn2)CC2CCCO2)cc1 (centres undefined) | -2.09% (inactive)
38 | NS(=O)(=O)c1cc(C(=O)OCC(=O)NNC(=O)c2ccccc2)ccc1Cl | -1.9% (inactive)
39 | COC(CNC(=O)[C@H](Cc1ccccc1)NC1(C(=O)NC2CCCCC2)CCCCC1)OC | -5.82% (inactive)
40 | COc1cc(NC(=S)N2CCCC(C)C2)c(OC)cc1Cl (centres undefined) | 40.8% (active)
41 | CC(c1c[nH]c2ccccc12)c1c(-c2ccccc2)n(C)c2ccccc12 (centres undefined) | 8.87% (inactive)
42 | Cc1ccc(NC(=O)CCC(=O)c2ccc(Br)cc2)cc1 | -1.58% (inactive)
43 | O=C(CSc1cccc[n+]1[O-])NCCCc1ccccc1 | -1.06% (inactive)
44 | CC(NC(=O)CSc1nc2c(cc1C#N)CN(C)CC2)c1ccccc1 (centres undefined) | 37.7% (active)
45 | COCCN1C(=O)C(=O)/C(=C(/O)c2ccc(S(=O)(=O)N3CCCCC3)cc2)C1c1ccc(OC)c(OC)c1 (centres undefined) | -2.03% (inactive)
46 | O=C(N1CCOCC1)N1CC[C@H]2[C@H](CCCN2Cc2ccc(F)cc2)C1 | 5.12% (inactive)

Row | Compound | inhibition
47 | CN=C(c1ccccc1)c1c(C)cccc1C | -2.83% (inactive)
48 | COc1ccc([C@H]2OC(=O)C[C@H]2C(=O)N2CCN(c3ccccc3F)CC2)cc1OC | -4.27% (inactive)
49 | O=C(c1ncn2c1c(=O)[nH]c1ccccc12)N1CCc2ccccc2C1 | -1.56% (inactive)
50 | C=CCN1C(=O)c2ccc(C(=O)N3CCC(C(=O)OCC)CC3)cc2C1=O | -1.32% (inactive)
51 | CN(CC(=O)Nc1ccc(C(N)=O)cc1)S(=O)(=O)c1ccc2c(c1)OCCO2 | -3.91% (inactive)
52 | O=C(N/N=C/C=C/c1ccco1)c1cccs1 | 17.1% (inactive)
53 | Cc1cccc(N2CCC(NCc3c(C(=O)N4CCCCC4)nc4c(C)cccn34)CC2)c1 | 7.11% (inactive)
54 | S=c1[nH]c2ccccc2c2ccccc12 | 13.6% (inactive)
55 | COC(=O)c1ccc(SCc2ccccc2)nc1 | 1.13% (inactive)
56 | CC(=NNC(=S)N1CCCCCC1)c1ccccn1 | 25.4% (active)
57 | CCOC(=O)c1c(N)c(C#N)nn1-c1ccccc1C(=O)OC | 6.05% (inactive)
58 | CC(C)(C)c1ccc(CSc2nnc(-c3cccs3)o2)cc1 | -1.14% (inactive)
59 | CCOC(=O)C1(Cc2ccc(Cl)cc2)CCN(C(=O)C2=NNC(=O)CC2)CC1 | 3.16% (inactive)
60 | COc1ccc(C2CC(c3cccs3)=NN2c2nc(C)c(C(C)=O)s2)cc1OC (centres undefined) | 0.1% (inactive)
61 | O=C(Nc1ccccc1)N1CCN(Cc2nc3ccccc3c(=O)[nH]2)CC1 | 2.82% (inactive)
62 | O=C1CCN(CCCc2ccccc2)CCN1CCO | -6.27% (inactive)
63 | CC(=O)N1CCOc2ccc(S(=O)(=O)N3CCC(C(=O)Nc4ccccc4F)CC3)cc21 | -0.05% (inactive)
64 | Cc1ccc(SC(CC(=O)c2ccc(C(C)(C)C)cc2)C(=O)O)cc1 (centres undefined) | 75.6% (active)
65 | CCC(c1nnnn1Cc1ccco1)N(CCc1ccccc1)Cc1cc2ccc(OC)cc2[nH]c1=O (centres undefined) | 44.2% (active)
66 | Cc1[nH]c2ccccc2c1C(=O)C(C)Sc1nnc(C2CC2)o1 (centres undefined) | 2.13% (inactive)
67 | Cc1cc(C)nc(NC(=S)N2CCN(c3ccc(C(F)(F)F)cn3)CC2)c1 | 7.93% (inactive)
68 | C=CCN(C(=O)[C@@H](CCCC)[C@@H](O)c1ccc(Cl)cc1)c1ccccc1 | -0.47% (inactive)
69 | O=C(/C=C/c1ccc([N+](=O)[O-])o1)NNC(=O)c1ccc(F)cc1 | 5.67% (inactive)

Row | Compound | inhibition
70 | CN1CC(=O)N=C1N | -1.28% (inactive) and 0.16% (inactive)
71 | O=S1(=O)c2c(cccc2N2CCSCC2)Oc2ccccc2CN1Cc1cn(Cc2ccc(F)cc2)nn1 | -0.69% (inactive)
72 | Cc1cc2nc(-c3ccc(F)cc3)c(Cc3ccsc3)n2c(C)c1Br | 1.03% (inactive)
73 | Nc1ccc2nc3c(=O)[nH]c(=S)[nH]c3nc2c1 | 129% (active)
74 | O=C(Nc1ccc2cn[nH]c2c1)c1ccc(S(=O)(=O)N2CCOCC2)cc1 | 3.18% (inactive)
75 | CN(C(=O)c1cccc(NC(=O)Cc2cccc([N+](=O)[O-])c2)c1)C1CCCCC1 | -0.61% (inactive)
76 | O=S(=O)(Cc1nnnn1-c1ccc(Br)cc1)c1ccc(F)cc1 | -3.12% (inactive)
77 | S=c1[nH]nc2c3c4c(sc3ncn12)CCCC4 | 40.6% (active)
78 | CS(=O)(=O)N(CC(=O)N1CCN(Cc2ccccc2)CC1)c1ccc2c(c1)OCCO2 | -1.51% (inactive)
79 | CC(C)(C)OC(=O)NCCc1ccccc1/C=C/S(=O)(=O)NCc1ccc(F)cc1 | 0.24% (inactive)
80 | COc1ccc(CCN2C(=O)C3CC=C(C)CC3C2=O)cc1OC (centres undefined) | 0.69% (inactive)
81 | COC(=O)[C@@]1(Sc2ccc(C)cc2)CC(=O)N(c2cccc(SC)c2)[C@@H]1c1ccccc1 | 4.3% (inactive)
82 | c1cncc(CNc2ccnc(-c3ccc4c(c3)OCO4)n2)c1 | -4.36% (inactive)
83 | CCC(=C/c1sc2ccc3ccccc3c2[n+]1C)/C=C1\Sc2ccc3ccccc3c2N1C | 75.6% (active)
84 | O=S1(=O)c2c(NCc3ccco3)cccc2Oc2ccccc2CN1Cc1cn(Cc2cccc(C(F)(F)F)c2)nn1 | 0.88% (inactive)
85 | Nc1nnc(SCC(=O)NCC(=O)Nc2ccc(F)c(F)c2F)s1 | 0.28% (inactive)
86 | CC1CCN(C(=O)C2CCN(S(=O)(=O)N3CCC4(CC3)OCCO4)CC2)CC1 | -2.98% (inactive)
87 | CO/N=C(\C(=O)N[C@@H]1C(=O)N2C(C(=O)O)=C(COC(C)=O)CS[C@H]12)c1csc(N)n1 (stereo in doubt) | 16% (inactive) and 23.3% (active) and 25.5% (active)
88 | COc1ccc(Cl)cc1-c1cc(C(=O)Nc2cc(OC)c(OC)c(OC)c2)[nH]n1 | -1.28% (inactive)
89 | Cc1cc(Cl)ccc1C(=O)C1CCCN(C(=O)c2nonc2C)C1 (centres undefined) | -0.28% (inactive)

From PubChem BioAssay AID652257 (The Scripps Research Institute Molecular Screening Center, 2013)
